Assay outcomes deposited in PubChem BioAssay by NMMLSC.
Only some compounds are listed: those with a hit (about 1.2% of all), similar ones and a draw of the others.
RGS16-Gao: regulators of human RGS16-Galphao interaction; O15492+P09471; bead-based flow cytometry RGS16-Galphao binding, fluorescence; actives lie on both sides; binding response (% of control), % at 10 µM; actives 0.38% (n = 220,000); AID 1441;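 further: Galphao activated by GDP with aluminum fluoride before binding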
GSH fluor: GSH bead compound fluorescence profile; GSH beads flow cytometry, compound fluorescence 488/530 nm; hits give high values; fluorescence (KMESF) at 10 µM; actives 0.25% (n = 190,000); in the data active means fluorescence above about 89;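 further: glutathione beads carrying GST-tagged Bcl family fusion proteins plus one bare bead set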
RGS8-Gao reg: regulators of human RGS8-Galphao interaction. actives 0.34% (n = 220,000). multiplexed bead flow cytometry, RGS8-Galphao binding; actives lie on both sides. P09471. response (percent of control binding), % at 10 µM; in the data active means response below about 60% or above about 140%; inactive means in between;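 further: Galphao activated as the GDP aluminium fluoride complex binding bead-coupled RGS8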
Target sequence (P09471 whole entry, looked up): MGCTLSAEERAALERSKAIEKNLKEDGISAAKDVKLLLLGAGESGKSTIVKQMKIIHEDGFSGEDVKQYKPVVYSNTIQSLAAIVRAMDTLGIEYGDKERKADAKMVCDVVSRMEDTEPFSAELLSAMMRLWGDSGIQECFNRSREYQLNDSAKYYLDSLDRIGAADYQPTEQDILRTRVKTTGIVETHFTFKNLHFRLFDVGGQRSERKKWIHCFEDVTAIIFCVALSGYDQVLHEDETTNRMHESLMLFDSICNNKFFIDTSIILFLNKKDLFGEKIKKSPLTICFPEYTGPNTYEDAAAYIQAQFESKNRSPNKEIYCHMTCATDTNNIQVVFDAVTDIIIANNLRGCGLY
RGS7-Gao reg: regulators of human RGS7-Galphao interaction; AID 1439; P09471; Multiplexed bead flow cytometry, RGS7-Galphao binding; actives lie on both sides; binding response (% of control), % at 10 µM; actives 0.35% (n = 220,000); in the data active means binding response below about 49% or above about 150%; inconclusive means no clear call, values can overlap the other calls; inactive means in between;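 further: fluorescent Galphao held in activated GDP-AlF4 state binding bead-coupled RGS7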
RGS4-Gao reg: modulates binding of RGS4 to human Galphao; actives 0.33% (n = 220,000); binding response (% of control), % at 10 µM; P09471; Multiplexed bead flow cytometry; actives lie on both sides; AID 1415; in the data active means binding response below about 49% or above about 150%; inactive means in between;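 further: fluorescent Galphao activated with aluminum fluoride binding bead-coupled RGS4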
Avidin fluor: compound fluoresces at 488/530 nm on avidin beads; compound fluorescence 488/530 nm, flow cytometry; hits give high values; fluorescence (KMESF) at 10 µM; actives 0.38% (n = 220,000); in the data active means fluorescence above about 47
RGS4-Gao HTS: regulators of human RGS4-Galphao interaction; actives 99% (n = 1,600); shares compounds with RGS16-Gao; multiplexed bead flow cytometry, RGS–Galpha-o binding; RGS4–Galpha-o binding response, % at 10 µM;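 further: fluorescently labeled Galpha-o bound to GDP with aluminium fluoride binding biotinylated RGS beads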
Biotin-avidin: interferes with biotinylated probe binding to avidin beads | shares compounds with RGS16-Gao | 1,700 tested, under 10 active | AID 1783 | inhibition, % at 10 µM | streptavidin beads, fluorescein-biotin binding, flow cytometry;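 active means inhibition above 50%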;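 further: median green fluorescence of gated singlet beads compared with DMSO control wells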
RGS8-Gao single: RGS8-Galphao interaction regulation, single point confirmation | shares compounds with RGS16-Gao | bead-based flow cytometry RGS8-Galphao binding, fluorescence; actives lie on both sides | binding response (% of control), % at 10 µM | actives 3% (n = 1,700) | AID 1836; in the data active means binding response below about 72% or above about 130%; inactive means in between;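 further: Galphao activated as GDP AlF4 complex before binding bead RGS8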
RGS7-Gao confirm: RGS7-Galphao interaction regulation, single point confirmation. shares compounds with RGS16-Gao. bead-based flow cytometry RGS7-Galphao binding; actives lie on both sides. response (percent of control binding), % at 10 µM. actives 7.8% (n = 1,700); in the data active means response below about 75% or above about 130%; inactive means in between;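 further: fluorescent Galphao activated with GDP and aluminum fluoride binding bead-coupled RGS7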
RGS16-Gao conf: RGS16-Galphao interaction regulation, single point confirmation | shares compounds with RGS16-Gao | bead-based flow cytometry, RGS16-Galphao binding; actives lie on both sides | response (% of control binding), % at 10 µM | actives 4% (n = 1,700); in the data active means response below about 74% or above about 130%; inactive means in between;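 further: Galphao activated as the GDP aluminium fluoride complex binding bead-coupled RGS16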
RGS4-Gao confirm: RGS4-Galphao interaction regulation, single point confirmation; RGS4-Galphao binding, multiplexed bead flow cytometry; actives lie on both sides; binding response (% of control), % at 10 µM; AID 1840; actives 4% (n = 1,700); shares compounds with RGS16-Gao; in the data active means binding response below about 74% or above about 130%; inactive means in between
RGS19-Gao single: confirmation of regulators of human RGS19-Galphao interaction. AID 1841. shares compounds with RGS16-Gao. actives 5% (n = 1,700). bead-based flow cytometry RGS19-Galphao binding; actives lie on both sides. response (percent of control binding), % at 10 µM; in the data active means response below about 50% or above about 160%; inactive means in between
Hits are given with their value; 0 = inactive; ? = inconclusive; - = no result given; [ ] = dose if it differs, or a comment. Unless noted, how the calls were made is not given here.

SMILES	RGS16-Gao	GSH fluor	RGS8-Gao reg	RGS7-Gao reg	RGS4-Gao reg	Avidin fluor	others
CC(Cc1cccs1)NCc1ccccc1 (configuration not stated)	0	0	0	?	0	0
COC(=O)C(O)(c1ccc(NC(=O)NC2CCCCC2)cc1)C(F)(F)F (configuration not stated)	0	0	0	157.2[activator]	174.8[activator]	83	Biotin-avidin=0;RGS8-Gao single=0;RGS7-Gao confirm=58.6;RGS16-Gao conf=0;RGS4-Gao confirm=73.1;RGS19-Gao single=0
O=c1c2ccccc2nc(-c2ccco2)n1-c1ccccn1	0	261	0	0	0	0
N/C(=N\N=C\c1ccc(O)cc1O)N[N+](=O)[O-]	-23.1	0	0	0	0	0	RGS4-Gao HTS=84.3;Biotin-avidin=0;RGS8-Gao single=0;RGS7-Gao confirm=0;RGS16-Gao conf=0;RGS4-Gao confirm=0;RGS19-Gao single=0
CCC(=NCCN1CCCCC1)c1c(O)n(C)c(=O)n(C)c1=O	0	0	0	0	0	0
O=c1[nH]c(=S)n(Cc2ccc(F)cc2)c(O)c1/C=N/N1CCCCC1	0	0	0	0	0	487
CN(C)CCN=Cc1c(O)n(-c2cccc3ccccc23)c(=O)[nH]c1=O	0	0	0	0	0	0
COP(=O)(NC(=O)C(Cl)(Cl)Cl)OC	0	-	0	?	0	81
O=C(Cc1ccccc1)OCn1nnc2ccccc2c1=O	0	126	0	0	0	0
CN(C)C(Cc1ccc(Cl)cc1)C(=O)c1ccccc1 (configuration not stated)	0	0	0	0	0	0
CCOP(=S)(OCC)SCC(=O)NC(C)(CC)C(=O)O (configuration not stated)	-104.8	0	0	0	0	0	RGS4-Gao HTS=74.4;Biotin-avidin=0;RGS8-Gao single=0;RGS7-Gao confirm=0;RGS16-Gao conf=0;RGS4-Gao confirm=0;RGS19-Gao single=0
COC(=O)C(O)(c1ccc(NC(=S)NC(=O)c2ccc(Cl)cc2Cl)cc1)C(F)(F)F (configuration not stated)	0	0	0	0	0	0
O=c1[nH]c(=S)n(Cc2ccc(F)cc2)c(O)c1C=NCC1CCCO1 (configuration not stated)	0	0	0	0	0	0
Cc1nc2ccccc2c(=O)n1-c1cccnc1	0	0	0	0	0	0
CC(=O)Nc1ccc(C(=O)OCC(=O)Nc2ccc(Cl)cc2C(=O)c2ccccc2)cc1	0	0	0	0	0	0
CCC(=NCCOc1ccc(Cl)cc1)c1c(O)n(C)c(=O)n(C)c1=O	0	0	0	0	0	59
O=c1c2ccccc2nc(-c2ccco2)n1-c1cccnc1	0	273	0	0	0	0
CC(C)n1cc(C(=O)N(CC(=O)NC2CCCC2)Cc2ccccc2)cn1	0	0	0	0	0	68
CC(Cc1ccccc1)[n+]1cc(/N=C(\N)[O-])on1 (configuration not stated)	0	0	0	0	0	0
CC(Cc1ccccc1)[n+]1cc(/N=C(\[O-])Nc2ccccc2)on1 (configuration not stated)	0	0	0	0	0	57
